The values that follow come from PubChem BioAssay (NCI).

Compounds without any hit were thinned out: in the full panel of roughly 83,000, 20% have a hit.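 48-hour exposure, single concentration, 96-well plates; percent growth endpoint where 0 means no net growth. Active: below 10.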 Activity calls are given as the source filed them.

The experiment concerns T-47D breast. The experiment in a line: NCI-60 one-dose screen, 48 h (100 = growth as untreated, 0 = no growth, -100 = all killed). The note with it: 10 µM unless noted.
For the compound `COC12C=C/C(=C(/C(=O)OCc3ccncn3)C(=O)CCCCCCCCC3(OC)C=C/C(=C(/C(=O)OCc4ccncn4)C(=O)CCCCCCCC1)O3)O2`, the growth is 25.3% (inactive).

Regarding `CN(/C(N)=N/N=C/c1c2ccccc2cc2ccccc12)C1CCCCC1`, the growth is 30.8% (inactive).

For `Cn1cc(-c2csc(-c3c[nH]c4ccc(Br)cc34)n2)c2ccnc(Cl)c21`, the growth was 25.9% (inactive).

Take `COC(=O)c1nc(-c2ccc(C)cc2)oc1S(=O)(=O)c1cccc(OC)c1`: the growth was 90% (inactive).

As to `CCCCn1c(=O)[nH]c(N)c([C@@H]2c3c([nH]c(=O)n(CCCC)c3=O)Oc3ccc4ccccc4c32)c1=O`, the growth is 81.1% (inactive).

As for `O=C(O)c1cn(C2CC2)c2cc(N3CCN(C(=O)N(c4ccccc4)c4nc(-c5ccccc5)cs4)CC3)c(F)cc2c1=O`, the growth is 11.4% (inactive).

On to `CCC(C)(C)C(=O)O[C@H]1C[C@@H](C)C=C2C=C[C@H](C)[C@H](CC[C@@H]3CC(SCCN)CC(=O)O3)[C@H]21` (stereo not given in full), for which the growth was 89.8% (inactive).

In the case of `COc1cc(OC)c(NC(=O)c2cc3ccccc3cc2O)cc1Cl`, the growth is 78.7% (inactive).

On to `O=C(Nc1cccc2ccccc12)NC1CC1`, for which the growth was 91.5% (inactive).

As to `COc1ccc(C(=O)c2cc3c(N)c(C(=O)Nc4ccc(C)cc4)sc3nc2C)cc1`, the growth is 46.6% (inactive).

On to `CCCCCCCCCCCCCCCCCCOc1ccccc1CC(=O)OCC[N+](C)(C)C`, for which the growth is 28.8% (inactive).

As for `C=CC[Se]C(=O)Cc1c(C)n(C(=O)c2ccc(Cl)cc2)c2ccc(OC)cc12`, the growth is -24.3% (active).

Consider `Cc1cc(N2CCCCC2)cc(C)c1-c1csc(NC(=O)c2ccncc2)n1`, for which the growth is 34.3% (inactive).

For the compound `Cc1[nH]c(C(=O)Nc2ccccc2OC2CCNCC2)c(Cl)c1Cl`, the growth is -4.05% (active).

Turning to `O=C(Nc1cccc(Cl)c1)Nc1cccc(Cn2c(=O)[nH]c3ccc(Oc4ncccn4)cc3c2=O)c1`, the growth is 16.3% (inactive).

As to `CCCCCCC12CCC(=O)N1CCc1cncn12` (stereo not given), the growth is 91.9% (inactive).

As to `CCCC/C(CC)=N\NS(=O)(=O)c1ccc([N+](=O)[O-])cc1`, the growth was 95.3% (inactive).

As for `C[C@@H](CO)[C@@H]1CCC=C2CC[C@]3(C)[C@H](CC[C@@H]4[C@@]5(C)CCCNC(C)(C)[C@@H]5CC[C@]43C)[C@H]21`, the growth is 58.9% (inactive).

On to `O=C1NC2(Nc3ccccc31)C(=O)Nc1c(Cl)cc(Cl)cc12` (stereo not given), for which the growth was 87.9% (inactive).

Take `CSc1nc2ccccc2cc1/C=[N+](\[O-])c1ccccc1`: the growth is 61.6% (inactive).

For `O=C(NCCNc1nccc(Nc2ccc(S(=O)(=O)Nc3ccccn3)cc2)n1)c1cccc([N+](=O)[O-])c1`, the growth was 89% (inactive).

On to `COc1ccc(CN2c3ccccc3Sc3ccccc32)cc1F`, for which the growth was 49.7% (inactive).

For the compound `CCCCC1=C(P(=O)(O)O)N[C@H](C(=O)O)CS1`, the growth is 96.7% (inactive).

Turning to `Nc1ncnc2c1C(c1ccccc1)c1ccc3ccccc3c1O2` (stereo not given), the growth was 55.7% (inactive).

For the compound `O=c1c2cccc3c(N4CCCC4)ccc(c32)c2nc3ccccc3n12`, the growth is 72.2% (inactive).

In the case of `CCN(CC)CCCCCNc1cc(OC(=O)c2ccc(Cl)cc2)cc2cccnc12`, the growth was 56% (inactive).

In the case of `CSc1oc(C)nc1[P+](c1ccccc1)(c1ccccc1)c1ccccc1`, the growth was 8.57% (active).

For `COc1ccc(-c2ccc(=O)oc2-c2cc(OC)c(OC)c(OC)c2)cc1O`, the growth is 67.8% (inactive).

In the case of `C=C1CC[C@@H]2[C@](C)(COC(C)=O)[C@H](OC(C)=O)CC[C@@]2(C)[C@@H]1CC(Nc1ccc(S(=O)(=O)Nc2ncccn2)cc1)C1=CCOC1=O` (stereo not given in full), the growth was 42.3% (inactive).

Regarding `C=CCOC(=O)Nc1cccn([C@H](Cc2ccccc2)C(=O)NCCC(C)C)c1=O`, the growth is 93.8% (inactive).

In the case of `Cc1[nH]c(C(=O)Nc2ccc(C(=O)N3CCN(c4cc5c(cc4F)c(=O)c(C(=O)O)cn5C4CC4)CC3)cc2OC(C)C)c(Cl)c1Cl`, the growth was 84% (inactive).

Take `CC1CCN(S(=O)(=O)c2ccc(S(=O)(=O)N3CCCC(c4nc5c(nnn5Cc5cccc(Cl)c5)c(=O)[nH]4)C3)cc2)CC1` (stereo not given): the growth was 50.3% (inactive).

Consider `N#Cc1c(-c2ccc(Cl)cc2)c(C#N)c2c(C#N)c(N)nn2c1N`, for which the growth is 57% (inactive).

In the case of `O=C(Nn1c2c(sc1=NC1CC1)C(=O)c1ccccc1C2=O)c1cc2ccc1CCc1ccc(cc1)CC2`, the growth is 20.4% (inactive).

`Nc1nc2ccc(-c3nc4ccc5[nH]ncc5c4c4c3CCCC4)cc2s1`: the growth is 110% (inactive).

Turning to `CCOC(=O)c1c(NC(=O)c2ccc(Cl)cc2)sc2c(CN(C)C)c(O)ccc12`, the growth was 71.4% (inactive).

On to `N#Cc1nc(-c2ccc(F)cc2)oc1S(=O)(=O)N1CCCCC1`, for which the growth was 2.97% (active).

As to `CCOC(=O)n1ccn(C)c1=S`, the growth was -28.3% (active).

`O=C(Nc1ccc(Oc2cccc(F)c2)c(Cl)c1)c1cccnc1`: the growth is 33.5% (inactive).

In the case of `O=C1/C(=C/c2cccc(F)c2)CN(C(=O)C(Cl)Cl)C/C1=C\c1cccc(F)c1`, the growth is -26.5% (active).
